Only some compounds are listed: those with a hit (about 7.4% of all), similar ones and a draw of the others.
NPC1 promoter act = qHTS Assay for NPC1 Promoter Activators; Potency, µM (highest dose often 9.22 µM), without a hit: at the top dose activation, most hits filed as activators; actives 2.4% (n = 320,000); Huh7 NPC1 promoter luciferase reporter, 24 h; further: % of control where 0% means no effect; nearly all actives have a fitted effect of over 60% in size
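In 1536-well qHTS, Huh7 cells harboring an NPC1 promoter–luciferase construct received compound for 24 h; activation was quantified by luminescence following luciferase reagent addition.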
Rab9 promoter act = qHTS Assay for Rab9 Promoter Activators; Huh7 Rab9 promoter-luciferase reporter, luminescence, 24 h; Potency, µM (highest dose often 9.22 µM), for the others: top-dose activation, negative = inhibition, actives largely listed as activators; actives 2.8% (n = 320,000); AID 485297, 2010; further: % of control where 0% means no effect; nearly all actives have a fitted effect of over 60% in size
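Rab9 promoter-driven luciferase in stably transfected Huh7 cells; 1500 cells/well rested 2 h, exposed to compound in DMSO for 24 h at 37 °C, 5% CO2. Luminescence read 10 min after adding luciferase reagent at ambient temperature.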
ELG1 genotox = qHTS screen for small molecules that induce genotoxicity in human embryonic kidney (HEK293T) cells expressing luciferase-tagged ELG1. Potency, µM (series often up to 46 µM), without a hit: top-dose activity change, positive = activation, most hits filed as activators. actives 1.3% (n = 330,000). HEK293T ELG1-luciferase reporter, luminescence, 16 h; further: % of control where 0% means no effect; nearly all actives have a fitted effect of over 60% in size
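HEK293T cells expressing luciferase-tagged ELG1 were exposed to compound or DMSO vehicle for 16 hr at 37 °C and 5% CO2. Luciferase activity was then measured with ONE-Glo after 30 min at room temperature.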
SMN2 splice up = qHTS Assay for Enhancers of SMN2 Splice Variant Expression; actives 2.8% (n = 210,000); AID 1458, 2008; Potency, µM (highest dose often 46.1 µM), for the others: at the top dose activity change, positive = activation, most hits filed as activators; HEK293 SMN2-luciferase splicing reporter, luminescence, 30-36 h; further: % of control where 0% means no effect; nearly all actives have a fitted effect of over 55% in size
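qHTS luciferase splicing reporter: luminescence rises when SMN2 exon 7 is included in transfected HEK293 cells. Compound exposure lasted 30-36 h at 37C, with 4.5 mM final sodium butyrate as control, followed by a ONE-Glo read.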
FLuc modulator = qHTS profiling assay for firefly luciferase inhibitor/activator using purifed enzyme and Km concentrations of substrates (counterscreen for miR-21 project). Potency, µM (highest dose often 57.5 µM), for inactives: top-dose activity change, negative = inhibition, hits mostly inhibitors. AID 588342, 2011. actives 6.9% (n = 360,000). purified FLuc, Km substrates, luminescence inhibition. Luciferin 4-monooxygenase (Photinus pyralis), P08659;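 further: plate controls were vehicle for no effect and reference inhibitor for full effect; nearly all actives have a fitted effect of over 55% in size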
Target sequence (P08659 whole entry, looked up): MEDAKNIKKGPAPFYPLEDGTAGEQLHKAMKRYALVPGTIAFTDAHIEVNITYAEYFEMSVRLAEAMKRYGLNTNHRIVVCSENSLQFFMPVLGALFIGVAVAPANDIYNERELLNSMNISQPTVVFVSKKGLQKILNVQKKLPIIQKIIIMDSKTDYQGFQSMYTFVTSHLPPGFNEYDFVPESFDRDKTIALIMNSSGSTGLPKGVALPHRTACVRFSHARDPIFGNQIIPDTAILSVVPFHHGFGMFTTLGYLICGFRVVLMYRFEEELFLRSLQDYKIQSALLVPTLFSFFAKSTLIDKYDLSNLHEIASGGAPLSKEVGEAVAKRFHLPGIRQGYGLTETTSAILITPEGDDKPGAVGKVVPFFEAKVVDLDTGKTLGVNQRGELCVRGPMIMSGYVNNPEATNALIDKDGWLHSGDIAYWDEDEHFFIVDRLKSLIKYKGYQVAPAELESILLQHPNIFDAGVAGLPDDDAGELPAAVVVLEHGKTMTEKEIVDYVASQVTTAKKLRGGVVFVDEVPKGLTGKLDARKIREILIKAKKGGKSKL
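Purified P. pyralis luciferase (10nM final) with 10uM D-luciferin and 10uM ATP (Km levels) in 50mM Tris acetate pH 7.5, 10mM Mg acetate, 0.01% Tween-20, 0.05% BSA; qHTS 6-point titration, ~60 µM downward; luminescence read.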
Starred values were filed as active, the others as inactive; ? = inconclusive; / = no result shown; [ ] = dose if it differs, or a comment. The call rests on the fitted dose curve; in most records, active means well fitted curve in the direction sought with a large enough effect; inconclusive means small, poorly fitted or top-dose-only effect, or another doubt; inactive means no such curve, though single readings can be large; an effect the other way counts as inactive or inconclusive. Potency means the concentration at half of the fitted maximal effect.

SMILES	NPC1 promoter act	Rab9 promoter act	ELG1 genotox	SMN2 splice up	FLuc modulator
O=C(NCCc1c[nH]c2ccccc12)[C@H]1C[C@@H]1[C@H](NP(=O)(c1ccccc1)c1ccccc1)c1ccccc1	/	/	/	-13%	/
CCC12CN3CC(C)(CN(C1)C3c1c[nH]c3ccccc13)C2=O (stereo not drawn)	/	/	/	-1%	-2%
Cc1ccc(NC(=O)CSc2nnc(NC(=O)c3ccco3)s2)cc1	9%	14%	15%	14%	21µM*
CCN(CC)S(=O)(=O)c1cccc(-c2nc3n(n2)Cc2ccccc2-3)c1	?	?	5%	-16%	12µM*
CCC(=O)Nc1cccc(NC(=S)NC(=O)c2cccs2)c1	?	?	?	28µM*	6µM*
CCOC(=O)c1c(C)c(-c2ccccc2)n(CC(=O)Nc2cc(C)cc(C)c2)c1C	/	/	/	4%	5%
O=c1sc(N2CCN(c3ccc(F)cc3)CC2)nc2ccsc12	?	?	?	?	8.5µM*
COc1cccc(-c2noc(COc3ccccc3Cl)n2)c1	/	/	/	?	11µM*
O=C1C2=C(Nc3cc([N+](=O)[O-])ccc3N2)O[C@@H]1c1ccc([C@H]2OC3=C(Nc4ccc([N+](=O)[O-])cc4N3)C2=O)cc1	/	/	/	10%[9.22 µM]	/
COc1ccc(NC(=O)c2oc3ccccc3c2NC(=O)Cc2cccs2)cc1	/	/	/	?	-7%
CCN(CC)c1ccc(/C=C2/C(=O)ON=C2C)cc1	-2%	-3%	6%	-2%	12µM*
O=C(O)/C=C/C(=O)NNC(=O)c1cc(-c2ccccc2)n[nH]1	1%	-2%	0%	-11%	11µM*
Cc1ccc(S(=O)(=O)Nc2cccc(-c3ccc(N4CCCCCC4)nn3)c2)cc1	?	?	?	/	5.4µM*
CC1(C)CC(=O)c2c(oc3c(Cl)cc(NS(=O)(=O)c4ccc(Cl)cc4)cc23)C1	/	/	/	-1%	-6%
COc1ccc(C(=O)c2ccc(CC#N)s2)cc1	?	?	?	13µM*	12µM*
Nc1ccc(Cc2ccc(N)c(O)c2)cc1O	0%	?	-13%	5%	19µM*
Cc1ccc(N=CC2=C(O)CC(C)(C)CC2=O)nc1	0%	1%	1%	-9%	24µM*
COC(=O)/C=C1/S/C(=N/N=C/c2ccco2)NC1=O	-1%	2%	2%	/	?
COC(=O)C1=C(C)NC(=O)/C1=C\c1cc(C)n(-c2ccccc2)c1C	20%	?	1%	152%	11µM*
CC1(C)CC(=O)C2=C(C1)Nc1ccccc1NC2	0%	-1%	0%	5%	-2%
CCOC(=O)c1cc(OC(=O)c2ccccc2C)n(-c2ccccc2)n1	/	/	/	-8%	-2%
CC(C)CC(=O)Nc1cccc(C(=O)Nc2ccccc2C(=O)O)c1	-2%	-3%	-1%	14%	15µM*
COc1ccc(O)cc1	/	/	10%	-11%	/
c1ccc(Nc2nc(-c3ccccc3)ns2)cc1	1.8µM*	1.3µM*	1.8µM*	/	2.1µM*
Cn1c(=N)n(CC(=O)c2ccc(Br)s2)c2ccccc21	9%	?	2.5µM*	?	8.5µM*
SMILES	NPC1 promoter act	Rab9 promoter act	ELG1 genotox	SMN2 splice up	FLuc modulator
CCOC(=O)c1nn(-c2sc(C(=O)OC)c(C)c2C(=O)OC)cc1O	0%	-2%	5%	?	-2%
Cc1ccc2nc(-c3ccc(Cl)c(NC(=O)c4cccc([N+](=O)[O-])c4C)c3)oc2c1	/	/	/	2%	-20%
COc1ccc(CNC(=O)c2ccc3c(c2)CCN3S(=O)(=O)c2ccc(Cl)cc2)cc1	/	/	/	-47%	-3%
Cc1ccc(-n2c(C)cc(C3=NNC(=NC4CC4)SC3)c2C)cc1C	1.6µM*	0.56µM*	?	?	1.3µM*
Cc1ccc2nc(NCc3ccccc3)[nH]c2c1	22%	?	11µM*	8.9µM*	9.5µM*
CC(=O)Nc1cc2nn(-c3ccccc3)nc2cc1C	0.63µM*	0.56µM*	3.3µM*	/	2.4µM*
Nc1ccccc1C#Cc1ccccc1	?	26%	?	32%	6.7µM*
O=C(Nc1nccs1)c1ccccn1	?	3.2µM*	?	?	?
O=C(NNC(=O)c1cc(-c2ccco2)nc2ccccc12)c1ccccc1	-2%	3%	-5%	/	19µM*
CC(=O)OC[C@H]1O[C@@H](n2ncc(=O)[nH]c2=O)[C@H](OC(C)=O)[C@@H]1OC(C)=O	-5%	1%	-13%	10µM*	-2%
O=C(O)Cc1ccc(OCc2ccc(Cl)nc2)cc1	9%	1%	-10%	-3%	15µM*
Cc1ccc(C(=O)Nc2ccc(C(F)(F)F)n(C)c2=O)cc1	18%	3.2µM*	?	22µM*	4.3µM*
O=C(COc1ccc(F)cc1)Nc1ccc(C(=O)OCc2cc(=O)n3nc(C4CC4)sc3n2)cc1	/	/	/	/	-3%
NC(=O)C1CCN(C(=O)c2cc3c(s2)CCCCC3)CC1	?	3.5µM*	18%	/	?
CCN(C(=O)c1cc2c(=O)n3ccccc3nc2n1C)C1CCCCC1	27%	19%	16%	/	-15%
CC(=O)C1(C)CC2(CC(C)(C)OC2=O)C(=O)O1 (stereo not drawn)	/	/	/	16%	/
O=C(Nn1c(SCc2cccc([N+](=O)[O-])c2)nc2ccccc2c1=O)c1ccccc1	-2%	20%	14%	?	?
Cc1nnc(N2CCC(C(=O)NCCc3ccccc3Cl)CC2)c2nn(-c3ccccc3)c(C)c12	/	/	/	/	-17%
Cc1c(C)c2ccc(OCC(=O)N3CCC(C(=O)O)CC3)cc2oc1=O	-1%	-1%	-1%	/	19µM*
Cc1ccc(NC(=O)Nc2ccc3nc(N4CCN(C)CC4)cc(C)c3c2)cc1C	/	/	/	/	-15%
N=c1ccn2c(n1)O[C@H]1[C@@H](OP(=O)(O)O)[C@H](CO)O[C@H]12	/	/	/	-11%[9.22 µM]	/
O=C(NCCC1=CCCCC1)c1cnsn1	27%	?	16µM*	26%	?
C=CCn1c(C)cc(C(=O)CSc2nnc(NCc3ccccc3)s2)c1C	7%	11%	13%	3%	17µM*
O=C(Nc1ccc(-c2nc3ncccc3o2)cc1)c1ccco1	2.5µM*	1.6µM*	?	?	8.5µM*
Cn1c(SCC(=O)c2ccccc2)nnc1-c1cccs1	3.2µM*	2.8µM*	?	/	12µM*
COC(=O)c1c(-c2ccccc2)c[nH]c1C	3%	-1%	11%	/	27µM*
